Shown are actives, neighbours in structure and some others; about 6.2% of the full set was active somewhere.
Lassa entry inh: blocks Lassa virus binding to or entry into cells | Potency, µM (series often up to 37.9 µM), for the others: at the top dose activity change, negative = inhibition, hits mostly inhibitors | hit rate 1.2% among 300,000 | AID 540256 | Lassa virus pseudotype entry inhibition, cell reporter; calls by dose curve; tested in HEK293 cells; also: potency is read from the fitted curve at half-maximal effect; nearly all actives have a fitted effect of over 50% in size
MARV entry inh: blocks Marburg virus binding to or entry into cells; Potency, µM (top dose mostly 37.8 µM), for inactives: at the top dose activity change, negative = inhibition, most hits filed as inhibitors; hit rate 1.8% among 300,000; Marburg virus pseudotyped entry inhibition, cell reporter; calls by dose curve; tested in HEK293 cells; also: potency is read from the fitted curve at half-maximal effect
FMDV inh: blocks foot and mouth disease virus; hit rate 1.2% among 410,000; FMDV antiviral cell-based qHTS; Potency, µM (titrated, usually from 57.9 µM), inactives show at the highest dose activity change, negative = inhibition, hits mostly inhibitors; AID 1159524; calls by dose curve; tested in HEK293T cells; also: read-out not given here; potency is read from the fitted curve at half-maximal effect; nearly all actives have a fitted effect of over 45% in size
HCMV inh: human cytomegalovirus inhibition | HFF cells, HCMV-luciferase reporter, 72 h; hits give low values | hit rate 4.5% among 410,000 | activity change, negative = inhibition, % at 57.5 µM | AID 1259415; in the data active = activity change below about -60%; inconclusive = no clear call, values can overlap the other calls; inactive = above about -39%
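Inhibition of viral replication was scored as loss of reporter luminescence in HFFs infected with HCMV-luciferase (MOI 1 PFU/cell) for 72 h; compounds tested at 2 doses, normalized to buffer and Salinomycin controls.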
Active calls of the source: *; ! = a repeat was not active; [ ] = dose if it differs, or a comment. % is scaled to controls: 0 for no effect and ±100 for the full control effect.

Results for CCCCNc1c(-c2cccc(-c3ccc(OC)cc3)c2)nc2ccc(C)cn12 ?
FMDV inh: 28µM*; HCMV inh: 3

How did CCCOc1ccc(/C=C2/C(=O)ON=C2C)cc1Cl do in these assays?
FMDV inh: 0%; HCMV inh: 15

Results for Cc1ccc(S(=O)(=O)Nc2ccccc2C(=O)Nc2nc(-c3ccc(F)cc3)cs2)cc1 ?
Lassa entry inh: 3.3µM*; MARV entry inh: 2.8µM*; FMDV inh: 0%; HCMV inh: -103*

Results for OCCN(CCO)CC(O)CN1c2ccccc2Sc2ccccc21 (stereo unspecified) ?
MARV entry inh: 0%; FMDV inh: -6%

Results for COc1ccc2c(c1)CCc1c(C(=O)Nc3c(C)nn(Cc4ccc(Cl)c(Cl)c4)c3C)noc1-2 ?
Lassa entry inh: -1%[46.1 µM]; MARV entry inh: 4%[46.1 µM]; FMDV inh: inconclusive; HCMV inh: -88*

How did Cc1cccc(NC(=O)c2cc(S(=O)(=O)c3ccccc3)ccc2Cl)c1 do in these assays?
Lassa entry inh: inconclusive; MARV entry inh: inconclusive; FMDV inh: -40%; HCMV inh: -107*

What do the screens show for `OC(COc1ccc(CNCCc2ccc(C(F)(F)F)cc2)cc1)CN1CCCCC1` (stereo unspecified)?
Lassa entry inh: inconclusive; MARV entry inh: inconclusive; FMDV inh: -22%; HCMV inh: -80*

What do the screens show for `COc1cc(SC#N)ccc1N=Cc1c(C)[nH]n(-c2ccc(Cl)cc2)c1=O`?
Lassa entry inh: 1%; MARV entry inh: inconclusive; FMDV inh: -4%; HCMV inh: 21

How did Clc1ccc(Nc2ncnc3ccc(Br)cc23)cc1 do in these assays?
Lassa entry inh: -23%; MARV entry inh: inconclusive; HCMV inh: -83*

What do the screens show for `CN=C1S/C(=C\c2ccc(N3CCOCC3)cc2C)C(=O)N1C`?
Lassa entry inh: 2%; MARV entry inh: 6%; FMDV inh: -13%; HCMV inh: 54

Results for C=C1CC[C@@H]2[C@](C)(CO)[C@H](O)CC[C@@]2(C)[C@@H]1C/C=C1/C(=O)OC[C@H]1O ?
FMDV inh: -26%

How did COC(=O)[C@@H]1[C@@H](CO)[C@@H]2Cn3c(ccc(Br)c3=O)[C@H]1N2Cc1cc(F)ccc1F do in these assays?
HCMV inh: 54

Results for COc1ccc(C2=C3C(=O)OCC3Cc3ncn(Cc4ccccc4)c32)cc1 (stereo unspecified) ?
FMDV inh: -16%; HCMV inh: -76*

What do the screens show for `COC(=O)c1c(OCc2ccccn2)cc(=O)n2c1CCN(C(=O)c1cc(C(C)C)nn1C)CC2`?
FMDV inh: 1%

How did Cc1cccc2c1-c1sc(C(=O)NCc3ccccc3Cl)cc1CO2 do in these assays?
MARV entry inh: inconclusive; FMDV inh: 40%; HCMV inh: -5

How did CC(C(=O)Nc1ccc(F)c(Cl)c1)N1Cc2ccccc2C1=O (stereo unspecified) do in these assays?
Lassa entry inh: 7%[46.1 µM]; FMDV inh: -9%; HCMV inh: 2

What do the screens show for `Cc1ccc(-n2ncc3c(N4CCCC4)ncnc32)c(C)c1`?
Lassa entry inh: 1%; MARV entry inh: 8%; FMDV inh: -22%; HCMV inh: 74

What do the screens show for `CCOc1ccc(NC(=O)Nc2nc(SCC)ns2)cc1`?
Lassa entry inh: inconclusive; MARV entry inh: inconclusive; FMDV inh: -30%; HCMV inh: -61*

Results for O=C(Nc1ccc(OCC(F)(F)C(F)F)c(C(F)(F)F)c1)c1ccccc1O ?
Lassa entry inh: inconclusive; MARV entry inh: inconclusive; FMDV inh: inconclusive; HCMV inh: -97*

Results for CCOc1ccc(-c2nc3c(c(SCC(=O)N4CCCCC4)n2)Cc2cccc(OC)c2O3)cc1 ?
Lassa entry inh: 7%[46.1 µM]; MARV entry inh: 0%[46.1 µM]; FMDV inh: -8%; HCMV inh: -5

What do the screens show for `O=C(NCCN1CCCCC1)[C@H]1[C@H](CO)[C@H]2Cn3c(cccc3=O)[C@@H]1N2C(=O)C1CC1`?
HCMV inh: -5

What do the screens show for `Cc1ccc(S(=O)(=O)N2CCN(Cc3nnc(-c4c(-c5ccccc5)noc4C)o3)CC2)cc1`?
Lassa entry inh: 16%; MARV entry inh: 4%; FMDV inh: 40µM*; HCMV inh: -30

How did CC(C)Cn1c(N)c(C(=O)COC(=O)c2ccccc2Cl)c(=O)n(C)c1=O do in these assays?
FMDV inh: inconclusive; HCMV inh: -17

What do the screens show for `COc1ccc(/C=C(\C#N)C(=O)NCCc2ccccc2)cc1OCc1ccccc1`?
Lassa entry inh: inconclusive; MARV entry inh: 11µM*; FMDV inh: -19%; HCMV inh: -14

What do the screens show for `Oc1ccc(N2CCN(c3nnnn3-c3ccccc3)CC2)cc1`?
Lassa entry inh: inconclusive; MARV entry inh: 4%[14.2 µM]; FMDV inh: -20%; HCMV inh: -63*
